{"source": "PubChem BioAssay (NCATS)", "key": {"[1]": {"assay": "Viability qHTS for spleen associated tyrosine kinase inhibitor (SYKi) naive MV4-11 cells (AID 1963823); note: nearly all actives have a fitted effect of over 40% in size", "method_in_brief": "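In this viability screen, compounds acted on SYK inhibitor naive MV4-11 cells for three days (72 hr, 37 C). Remaining viable cells were measured by CellTiter-Glo luminescence following a 10 min room-temperature development.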"}, "[2]": {"assay": "Viability qHTS for spleen associated tyrosine kinase inhibitor (SYKi) drug resistant MV4-11 cells (AID 1963824); note: nearly all actives have a fitted effect of over 35% in size", "method_in_brief": "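SYK-inhibitor-resistant MV4-11 AML cells were seeded at 500 per well onto compound and cultured 72 hours (37 °C, 5% CO2). CellTiter-Glo was then added, and after 10 min at room temperature, luminescence gave viability.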"}}, "note": "Records with an inconclusive call do not appear. Unmarked numbers belong to inactive results. Calls of active or inactive are those of the source. Calls come from the whole dose curve; as a rule, active = well fitted cell-killing curve with a large enough effect; inconclusive = small, poorly fitted or top-dose-only effect, or effect the other way; inactive = no such curve, though single readings can be large or run the other way. Potency is the fitted concentration of half-maximal effect.", "data": [{"smiles": "CC1CC(=O)[C@]2(O)C(C(=O)OCCc3ccc(O)cc3)=CO[C@@H](O[C@@H]3O[C@H](CO)[C@@H](O)[C@H](O)[C@H]3O)[C@H]12", "note": "(stereo partly specified)", "values": [{"measurement": "Potency", "setting": "[1]", "result": "inactive"}, {"measurement": "Potency", "setting": "[2]", "result": "inactive"}]}, {"smiles": "CC(C)=CCC[C@](C)(O[C@@H]1O[C@H](CO[C@@H]2O[C@@H](CO)[C@H](O)[C@H]2O)[C@@H](O)[C@H](O)[C@H]1O)[C@H]1CC[C@]2(C)[C@@H]1[C@H](O)C[C@@H]1[C@@]3(C)CC[C@H](O[C@@H]4O[C@H](CO)[C@@H](O)[C@H](O)[C@H]4O[C@@H]4O[C@H](CO)[C@@H](O)[C@H](O)[C@H]4O)C(C)(C)[C@@H]3CC[C@]12C", "values": [{"measurement": "Potency", "setting": "[1]", "result": "inactive"}, {"measurement": "Potency", "setting": "[2]", "result": "inactive"}]}, {"smiles": "Nc1nc(NC2CC2)cc(-c2cccc(Cl)c2Cl)n1", "values": [{"measurement": "Potency", "setting": "[1]", "result": "10.3 µM (active)"}, {"measurement": "Potency", "setting": "[2]", "result": "7.31 µM (active)"}]}, {"smiles": "CC1=CC(=O)C(=C(C)C)CC2C1CCC2(C)O", "note": "(stereo unspecified)", "values": [{"measurement": "Potency", "setting": "[1]", "result": "inactive"}, {"measurement": "Potency", "setting": "[2]", "result": "inactive"}]}, {"smiles": "Cc1ccccc1CN1C2=NCCN2C(=O)C2=C1CCN(Cc1ccccc1)C2", "values": [{"measurement": "Potency", "setting": "[1]", "result": "16.4 µM (active)"}, {"measurement": "Potency", "setting": "[2]", "result": "9.2 µM (active)"}]}, {"smiles": "CN(Cc1ccc(C(=O)O)cc1)c1ccc(OCc2c(-c3c(Cl)cccc3Cl)noc2C2CC2)nc1C(F)(F)F", "values": [{"measurement": "Potency", "setting": "[1]", "result": "20.6 µM (active)"}, {"measurement": "Potency", "setting": "[2]", "result": "16.4 µM (active)"}]}, {"smiles": "CCC(=O)OCC(=O)[C@@]1(OC(=O)CC)[C@@H](C)C[C@H]2[C@@H]3CCC4=CC(=O)C=C[C@]4(C)[C@@]3(F)[C@@H](O)C[C@@]21C", "values": [{"measurement": "Potency", "setting": "[1]", "result": "18.4 µM (active)"}, {"measurement": "Potency", "setting": "[2]", "result": "20.6 µM (active)"}]}, {"smiles": "CC(C)C1C(OC(=O)/C=C/c2ccccc2)CC2(C)OC2CCC2(C)OC2C1O", "note": "(stereo unspecified)", "values": [{"measurement": "Potency", "setting": "[1]", "result": "inactive"}, {"measurement": "Potency", "setting": "[2]", "result": "inactive"}]}, {"smiles": "CC(C)=CCC/C(C)=C/CCC1(C)Oc2c(c(O)cc3c2CN(C(CCC(=O)O)C(=O)O)C3=O)CC1O", "note": "(stereo unspecified)", "values": [{"measurement": "Potency", "setting": "[1]", "result": "inactive"}, {"measurement": "Potency", "setting": "[2]", "result": "inactive"}]}, {"smiles": "Oc1ccc(CNc2ccccc2F)c2cccnc12", "values": [{"measurement": "Potency", "setting": "[1]", "result": "2.91 µM (active)"}, {"measurement": "Potency", "setting": "[2]", "result": "4.61 µM (active)"}]}, {"smiles": "O=C(Nc1ccc(C(O)(C(F)(F)F)C(F)(F)F)cc1)c1ccc(C(F)(F)F)cc1", "values": [{"measurement": "Potency", "setting": "[1]", "result": "1.84 µM (active)"}, {"measurement": "Potency", "setting": "[2]", "result": "1.84 µM (active)"}]}, {"smiles": "O=C(CCc1nnc2n(Cc3ccc(Cl)cc3)c(=O)c3ccccc3n12)NCCC1=CCCCC1", "values": [{"measurement": "Potency", "setting": "[1]", "result": "inactive"}, {"measurement": "Potency", "setting": "[2]", "result": "inactive"}]}, {"smiles": "COc1ccc(C(=O)O[C@H]2C=COC=C3C=C4C(=O)N(C)C(=S)C(=O)N4[C@@H]32)cc1Oc1cc(C=O)ccc1O", "values": [{"measurement": "Potency", "setting": "[1]", "result": "2.82 µM (active)"}, {"measurement": "Potency", "setting": "[2]", "result": "2.24 µM (active)"}]}, {"smiles": "COc1cc(C(=O)OCCCN2CCCN(CCCOC(=O)c3cc(OC)c(OC)c(OC)c3)CC2)cc(OC)c1OC", "values": [{"measurement": "Potency", "setting": "[1]", "result": "21.1 µM (active)"}, {"measurement": "Potency", "setting": "[2]", "result": "21.1 µM (active)"}]}, {"smiles": "Cc1ccc(-c2nn(C(C)(C)C)c3ncnc(N)c23)cc1", "values": [{"measurement": "Potency", "setting": "[1]", "result": "3.66 µM (active)"}, {"measurement": "Potency", "setting": "[2]", "result": "8.2 µM (active)"}]}, {"smiles": "C[C@H]1O[C@@H](O[C@H]2CC[C@@]3(C)C(CC[C@]4(C)C3CC=C3C5CC(C)(C)CC[C@]5(C(=O)O)CC[C@]34C(=O)O)C2(C)C)[C@H](O)[C@@H](O)[C@@H]1O", "note": "(stereo partly specified)", "values": [{"measurement": "Potency", "setting": "[1]", "result": "inactive"}, {"measurement": "Potency", "setting": "[2]", "result": "inactive"}]}, {"smiles": "Nc1nc2c(nc(Sc3ccc(Cl)cc3)n2[C@@H]2O[C@@H]3COP(=O)(O)O[C@H]3[C@H]2O)c(=O)[nH]1", "values": [{"measurement": "Potency", "setting": "[1]", "result": "inactive"}, {"measurement": "Potency", "setting": "[2]", "result": "inactive"}]}, {"smiles": "CN(C)CC1CCn2c(c(C3=C(c4cn(C)c5ccccc45)C(=O)NC3=O)c3ccccc32)C1", "note": "(stereo unspecified)", "values": [{"measurement": "Potency", "setting": "[1]", "result": "1.46 µM (active)"}, {"measurement": "Potency", "setting": "[2]", "result": "2.91 µM (active)"}]}, {"smiles": "Nc1nc(OC(c2ccc(-c3cccc(F)c3)cc2)C(F)(F)F)cc(-c2ccc(C[C@H](N)C(=O)O)cc2)n1", "note": "(stereo partly specified)", "values": [{"measurement": "Potency", "setting": "[1]", "result": "18.6 µM (active)"}, {"measurement": "Potency", "setting": "[2]", "result": "18.6 µM (active)"}]}, {"smiles": "CN(CCCNC(=O)c1ccc2nc3c(c(Cl)c2c1)CCCC3)Cc1ccccc1", "values": [{"measurement": "Potency", "setting": "[1]", "result": "5.8 µM (active)"}, {"measurement": "Potency", "setting": "[2]", "result": "8.2 µM (active)"}]}, {"smiles": "CC1(C)CCCC2(C)c3c4c(c(=O)oc(=O)c3=CCC12)=CCC1C(C)(C)CCCC41C", "note": "(stereo unspecified)", "values": [{"measurement": "Potency", "setting": "[1]", "result": "inactive"}, {"measurement": "Potency", "setting": "[2]", "result": "inactive"}]}, {"smiles": "C[C@@H]1O[C@@H](O[C@@H]2[C@@H](O)[C@@H](O[C@]3(CO)O[C@H](CO)[C@@H](O)[C@@H]3OC(=O)/C=C/c3ccc(O)cc3)O[C@H](CO)[C@H]2OC(=O)/C=C/c2ccc(O)cc2)[C@H](O)[C@H](O)[C@H]1O[C@@H]1O[C@@H](C)[C@H](O[C@@H]2OC[C@](O)(CO)[C@H]2O)[C@@H](O)[C@H]1O", "values": [{"measurement": "viability (% of control)", "setting": "[1]", "result": "90% [at 9.25 µM]"}, {"measurement": "viability, % of control", "setting": "[2]", "result": "102% [at 9.25 µM]"}]}, {"smiles": "N#CC1C(=O)N=C(c2cc(Cl)ccc2O)C=C1c1cc(OCc2ccccc2)cc(OCc2ccccc2)c1", "note": "(stereo unspecified)", "values": [{"measurement": "Potency", "setting": "[1]", "result": "inactive"}, {"measurement": "Potency", "setting": "[2]", "result": "inactive"}]}]}
